Screens (PubChem BioAssay)
This is one part of a sample in which hits are shown more often than they occur.
Vaccinia Venus – vaccinia inhibition (Venus reporter). 0.46% of 330,000 active. Vaccinia virus Venus reporter expression, fluorescence. Potency, µM (titrated, usually from 36.5 µM), without a hit: at the top dose activity change, negative = inhibition, most hits filed as inhibitors. AID 720580; calls by dose curve; tested in A549 cells; note: potency is the fitted concentration of half-maximal effect; % is set by controls: 0 for no effect and ±100 for the full control effect; nearly all actives have a fitted effect of over 30% in size
VACV mCherry inh – inhibitors of vaccinia virus infection (mCherry reporter signal). Vaccinia virus mCherry reporter infection, fluorescence. Potency, µM (titrated, usually from 36.5 µM), for the others: top-dose activity change, negative = inhibition, hits mostly inhibitors. 0.63% of 310,000 active; calls by dose curve; tested in A549 cells; note: potency is the fitted concentration of half-maximal effect; % is set by controls: 0 for no effect and ±100 for the full control effect; nearly all actives have a fitted effect of over 35% in size
Lassa entry inh – Lassa virus entry inhibition; Lassa virus pseudotype entry inhibition, cell reporter; Potency, µM (top dose mostly 37.9 µM), for the others: at the top dose activity change, negative = inhibition, usual class: inhibitors; 1.2% of 300,000 active; AID 540256; calls by dose curve; tested in HEK293 cells; note: potency is the fitted concentration of half-maximal effect; % is set by controls: 0 for no effect and ±100 for the full control effect; nearly all actives have a fitted effect of over 50% in size
Shiga inhibitor – Shiga toxin inhibition. Vero cells, Shiga toxin protein synthesis inhibition reporter. inhibition, % at 38.7 µM. 9.2% of 290,000 active. AID 2315; in the data active = inhibition mostly above about 28%, no sharp cut-off; inactive = mostly below about 43%; note: 0% is about no effect
Cycloheximide cs – counter-screen for Shiga toxin inhibitors: cycloheximide protein synthesis inhibition; cell reporter, cycloheximide protein synthesis inhibition counterscreen; max response, %; 12% of 300,000 active; in the data active = max response mostly above about 13%, no sharp cut-off; inactive = mostly below about 14%; note: read at 38.3 µM for the half of the compounds with a filed dose; 0% is about no effect
Marburg entry inh – inhibitors of Marburg virus binding or cell entry. Marburg virus pseudotyped entry inhibition, cell reporter. Potency, µM (series often up to 37.8 µM), for inactives: at the highest dose activity change, negative = inhibition, most hits filed as inhibitors. 1.8% of 300,000 active. AID 540276; calls by dose curve; tested in HEK293 cells; note: potency is the fitted concentration of half-maximal effect; % is set by controls: 0 for no effect and ±100 for the full control effect
An asterisk follows results filed as active; i = inactive; ? = inconclusive; . = no result shown; [ ] = another dose, or the depositor's remark.

SMILES	Vaccinia Venus	VACV mCherry inh	Lassa entry inh	Shiga inhibitor	Cycloheximide cs	Marburg entry inh
Cc1ccccc1NC(=O)c1cc([N+](=O)[O-])ccc1NCCN1C(=O)CCC1=O	-11%	i	24%	31	-2	?
CCN(Cc1ccccc1)C(=O)c1ccc(C(=O)N(CC)Cc2ccccc2)cc1	.	.	.	-12	-2	.
CCn1c(CNC(=O)C23CC4CC(CC(C4)C2)C3)nnc1SCC(=O)Nc1ccccc1	5%	1%	13%[46.1 µM]	.	.	2%[46.1 µM]
Cc1ccc2[nH]c(=O)c(C3C(C#N)=C(N)Oc4c3ccc3cccnc43)cc2c1 (configuration not stated)	?	10µM*	?	-5	-3	?
CC(=O)N1CCN(S(=O)(=O)c2cccc(C(=O)OCC(=O)N3CC(=O)Nc4ccccc43)c2)CC1	1%	-9%	-16%	25	16*	-5%[14.2 µM]
COC(=O)c1c(-c2cc(C)ccc2C)csc1NC(=O)C1CC=CCC1C(=O)O (configuration not stated)	-8%	i	4%	40	-4	0%[46.1 µM]
CC1CC=CC2C1C(=O)N(Cc1ccccc1)C2c1ccc2ccccc2c1-c1ccc(N(C)C)cc1 (configuration not stated)	.	.	.	-7	-3	.
C/C(CC(=O)Nc1ccc2c(c1)OCCO2)=N\NC(=O)Cc1ccc(Cl)cc1	-5%	-16%	?	129*	-2	0%[46.1 µM]
COc1cc(C=NO)nc(-c2ccccn2)c1	?	?	1.3µM*	.	.	?
Cc1ccc2nc(C3CCCCC3)[nH]c2c1	.	.	.	42*	38*	.
O=C(O)c1sc2cccc(Cl)c2c1Cl	0%	2%	1%	50	16*	21%[46.1 µM]
CC(=O)NCCOc1nc(N(C)C)nc(N2CCCCC2)n1	.	.	.	-16	3	.
CC(C)(C)c1ccc([C@@H](O)CCCN2CCC(C(O)(c3ccccc3)c3ccccc3)CC2)cc1	.	.	.	.	.	-18%
Cc1nc2ccccc2c(=O)n1/N=C/c1ccccc1	-18%	-3%	0%	33	4	11%
CC(C)=CCOc1ccc2ccc(=O)oc2c1	-2%	4%	.	35*	21*	.
CCc1ccccc1NC(=O)CN1C(=O)c2cccnc2Oc2ccc(Cl)cc21	-12%	-4%	5%[46.1 µM]	.	.	.
CC(C)c1ccc(NC(=O)CSC2=Nc3ccccc3C3=NC(CCC(=O)NCc4ccco4)C(=O)N23)cc1 (configuration not stated)	-10%	-11%	3%[46.1 µM]	.	.	.
CCCCOc1cccc(-c2nnc(N)s2)c1	?	.	-1%	17	25*	13%
COc1ccc(CNC(=O)c2ccc(Cn3c(=O)c4cccn4c4cccnc43)cc2)cc1OC	-11%	-11%	-2%[46.1 µM]	.	.	.
COc1cc(C(=O)Nc2nnc(S(=O)(=O)N(C)c3ccccc3)s2)cc(OC)c1OC	0%	1%	36%[46.1 µM]	.	.	.
O=C(c1ccc2ccccc2c1)N1CCN(Cc2ccccc2)CC1	.	.	.	82*	28*	.
Cc1ccc2oc(=O)c3cc(C(=O)Nc4cccc(C#N)c4)sc3c2c1	-1%	2%	-5%[46.1 µM]	.	.	2%[46.1 µM]
CCOC(=O)CCC(=O)NCc1ccc2[nH]c(C)cc2c1	2%	-14%	-14%	16	-2	18%
CCc1ccc(-c2cc(C)no2)cc1S(=O)(=O)Nc1cccc(CN2CCCC2)c1	.	.	.	-2	2	.
Cc1ccc(NC(=O)N(Cc2ccco2)C(C)c2ccco2)cc1C (configuration not stated)	-13%	-18%	-28%	-14	10*	-2%
SMILES	Vaccinia Venus	VACV mCherry inh	Lassa entry inh	Shiga inhibitor	Cycloheximide cs	Marburg entry inh
O=C(C(=O)N1CCN(c2ccccc2F)CC1)c1c[nH]c2ccccc12	-14%	-10%	6%	17	5	0%[46.1 µM]
CCC(C(=O)NCc1ccccc1)n1ncn2c(cc3occc32)c1=O (configuration not stated)	5%	-3%	25%[46.1 µM]	.	.	-4%[46.1 µM]
O=C(O)C1CC=CCC1C(=O)Nc1ccc(F)c(F)c1 (configuration not stated)	-2%	-4%	-9%	-7	-4	-2%
CN(C)c1ccc(C(=O)Nc2c(C(=O)NC(C)(C)C)oc3ccccc23)cc1	-3%	-12%	-19%[46.1 µM]	.	.	.
COC(c1ccc2c(c1)CN(C(=O)Cn1nc(C)c3ccccc3c1=O)CCO2)C1CCCCC1 (configuration not stated)	-8%	-18%	.	.	.	.
CCn1c(SCC(=O)Nc2ccc(C(C)=O)cc2)nc2nc3c(cc2c1=O)CCCC3	.	.	-4%	46*	26*	-15%
COc1cc(C(=O)Nc2nc3ccccc3[nH]2)cc(OC)c1OC	.	.	11%	19	10	1%
Cc1nc(NCCCn2ccnc2)c2oc3ccccc3c2n1	0%	.	18%	33	16*	-2%
CS(=O)(=O)c1ccccc1C(=O)Nc1ccc(S(=O)(=O)N2CCCC2)cc1	0%	i	2%[46.1 µM]	.	.	16%[46.1 µM]
CCC(=O)Nc1cccc(NC(=S)NC(=O)c2ccccc2)c1	-6%	-7%	?	16*	54*	-6%
Cc1cccnc1NC(=O)Nc1ccc(F)cc1	-12%	i	28%	69*	30	21%
COc1ccc(OC)c(C=Nc2ccccc2-c2nc3ccccc3[nH]2)c1	-13%	-17%	-23%	45*	27*	-22%
O=[N+]([O-])c1ccc(N/N=C2\CC3CC=CC23)cc1 (configuration not stated)	.	.	.	82*	42*	.
CCc1ccc(N2C(=O)CN(Cc3sccc3C)C2=S)cc1	2%	i	21%	51*	21*	6%[46.1 µM]
COc1ccccc1/C=N/NC1=NCCCCC1	0%	-15%	?	11	18	18%
COc1ccccc1-n1c(=O)n(C)c2c(C(N)=O)nc(-c3cc(OC)c(OC)c(OC)c3)nc21	-6%	-3%	25%[46.1 µM]	.	.	.
CSC[C@H]1CN(Cc2ccccc2)C(=O)[C@H]1CC(=O)Nc1ccccc1	.	.	-8%[46.1 µM]	.	.	.
COc1ccc(Nc2cc(C(=O)NCCCN(C)C3CCCCC3)c3ccccc3n2)cc1	-22%	-15%	?	.	.	10µM*
COc1ccccc1C1CN(Cc2c(C)nn(C)c2Cl)Cc2ccccc2O1 (configuration not stated)	2%	-9%	.	.	.	.
O=C(NC(=S)N1CCN(c2ccc(F)cc2)CC1)c1cccs1	-14%	?	-5%	-2	3	?
Cc1nc(NC(=O)CSc2nccn2C)sc1C(=O)N(C)C	-11%	-3%	12%	43*	21*	5%
O=C(NCCCCc1ccccc1)c1ccc(Br)o1	-3%	-16%	-7%	15	18*	3%
COc1ccc(/C=C(\C#N)C(=O)NC(C)c2ccccc2)cc1O (configuration not stated)	-9%	?	1%	17	13*	-7%[46.1 µM]
O=C(N/N=C/c1ccc2c(c1)OCO2)c1cc(-c2ccc(F)cc2)nc2ccccc12	-29%	-13%	0.58µM*	92*	50*	?
CCOC(=O)c1c(C)c(C(=O)NCCc2ccccc2)c(C)n1C	.	.	.	104*	40*	.
O=C(Nc1ccc(OC(F)(F)F)cc1)C1=NCCN1	-16%	i	-4%	38*	40*	?
Oc1ccc(C=Nc2cccc3ncccc23)c(O)c1	-10%	-19%	-24%	2	1	3%
COc1ccc(NS(=O)(=O)NC(=O)c2c(C)n(C)c3ccccc23)cc1	-16%[7.34 µM]	-13%[7.34 µM]	.	-6	24*	.
O=C(C[N+]12CCCc3cccc(c31)CCC2)c1ccc2ccccc2c1	-17%	i	.	.	.	.
